# Screening results (PubChem BioAssay)
# Only a sample is shown.
# aSyn 5UTR act = Activators via SNCA 5'UTR binding, MLPCN; alpha-synuclein 5'UTR reporter, activators screen; activity score, % (tested at 7.5 µM), hits read low; 300,000 compounds, 7.1% hits; in the data active = activity score below about -60%
# * hit, by the source's call.
SMILES,aSyn 5UTR act
Cc1nc(C#N)c(N/N=C/c2c(F)cccc2Cl)o1,-62.1*
COc1ccc(-c2nc3ncccn3c2Br)cc1,-148.1*
Cc1cccc(-c2nnc(NC(=O)c3ccco3)s2)c1,-124.5*
O=C(Nc1ccccc1)C1=C[C@H](c2ccc3c(c2)OCO3)C[C@H](OCCCCO)O1,-89.0*
COc1ccc2[nH]c3c(NCCCOC(C)C)ncnc3c2c1,-138.5*
Oc1c(CN2CCCCC2)cc(COCc2ccccc2)c2cccnc12,91.5
Cc1c(C(=O)C(=O)N2c3ccc(F)cc3CCC2C)c2ccccc2n1C (stereo unspecified),61.7
Cc1cc(-c2ccco2)c(C#N)c2nc3ccccc3n12,-100.2*
Cc1c(OCC(=O)OC(C)(C)C)ccc2c3c(c(=O)oc12)CCC3,-61.6*
Cc1ccc(C(=O)O/N=C(\N)c2cccnc2)cc1[N+](=O)[O-],-124.8*
Cc1ccc(OCc2cc(C(=O)N3CC4C[C@@H]5CC3C[C@H](C4)C5)no2)cc1C,-110.8*
Cc1ccc(OCc2ccc(C(=O)N3CCOCC3)cc2)cc1C,-65.5*
CCOC(=O)c1sc(-c2ccc(OC)cc2)cc1NC(C)=O,-73.2*
O=C(Nc1ccc(Cl)c(Cl)c1)Nc1ccccn1,-177.7*
CN(C)CCCN(C(=O)CCc1ccccc1)c1nc2ccc(F)cc2s1,-70.3*
COc1ccc(OC)c(NC(=O)c2ccccc2OC(C)=O)c1,-68.9*
C/C(=N/NC(=O)c1ccc2c(c1)OCO2)c1cccc([N+](=O)[O-])c1,-133.0*
CCOC(=O)CCSc1nc(C)c2cc(OC)ccc2n1,-123.1*
O=C(Nc1ccc(F)cc1)c1c(Cl)nc2ccccn12,-111.5*
O=C(NCCc1ccccc1F)c1ccc2c(c1)OCCO2,108.2
O=C(Nc1nnc(C(F)(F)F)s1)c1ccc(Br)s1,-75.5*
CCOC(=O)c1ccc(NC(=O)/C=C/c2cccs2)cc1,-251.1*
CN1/C(=C\C(=O)c2cccc([N+](=O)[O-])c2)Sc2ccccc21,-83.4*
CCCCCCCCn1ccc(=N)cc1,61.9
CCN(CC)CCN1C(=O)C(=O)/C(=C(/O)c2ccc(OC(C)C)cc2)C1c1cccs1 (stereo unspecified),-122.2*
SMILES,aSyn 5UTR act
CN1CCN(/N=C/c2ccc(OCc3ccccc3)cc2)CC1,-73.1*
c1ccc(CCc2nc(-c3cccnc3)no2)cc1,-90.1*
CCOc1cccc(C(=O)Nc2cccc(C(C)=O)c2)c1,-151.2*
O=C(Nc1nc2c(F)cccc2s1)c1ccco1,-121.0*
CCOc1ccc(-c2cc(CCCC(=O)NCCc3ccc(OC)c(OC)c3OC)no2)cc1,56.6
Cc1ccccc1C(=O)Nn1cnc2ccccc2c1=O,-78.9*
Cc1ccc(NC(=O)c2oc3ccccc3c2C)nc1,-94.1*
Brc1c(-c2ccc3c(c2)OCO3)nc2ncccn12,-83.8*
Cc1cc2nc(SCCN3CCCC3)[nH]c2cc1C,-67.7*
COc1ccc2cc(OCC(=O)NNC(=O)Nc3ccc(C(C)=O)cc3)ccc2c1,-88.4*
O=C1C2=C(c3ccccc31)[N+](=O)C1CCCCC1N2[O-] (stereo unspecified),-72.6*
COc1ccc2cc(C(=O)N(C)Cc3ccccc3)[nH]c2c1,-86.3*
O=C(Nc1cccc(Cl)c1)Nc1ccccc1C(=O)O,-119.7*
CCn1c(=S)[nH]c2scc(-c3cccs3)c2c1=O,-72.3*
CSc1ccc(CNc2ccc(C)cc2)cc1,-149.4*
COc1ccc(Cl)cc1Nc1nc(N)c2ccccc2n1,-103.3*
O=C(/C=C/Nc1ccccc1)c1ccc(Oc2ncccn2)cc1,-243.5*
CC#CC(=O)N1CCC(CCc2ccccc2)(C(=O)OCC)CC1,46.7
CC(=O)c1ccc(NC(=O)Nc2ccc(Cl)cc2)cc1,-192.6*
COc1ccc2nc(NC(=O)c3cccs3)sc2c1,-78.3*
COc1ccc(-c2nc(NC(=O)CSc3nnc(C)s3)ns2)cc1,-70.4*
COc1ccccc1NC(=S)NCc1ccccn1,-80.3*
Cc1cccn2cc(CNc3ccccc3)nc12,-73.5*
C/C(=N\NC(=O)c1ccccc1C)c1ccc(NC(=O)c2cccs2)cc1,-148.1*
Cc1ccc(/C(C#N)=C\c2ccc(N3CCOCC3)o2)cc1,-312.5*
SMILES,aSyn 5UTR act
COc1cc(OC)nc(NC(=S)NC(=O)c2ccccc2)n1,-69.1*
CNc1nnc(-c2cccc(N(C)C)c2)s1,-94.2*
O/N=C\c1ccc(-c2ccccc2)o1,-112.3*
COc1ccc(OC)c(C=Nc2ccccc2-c2nc3ccccc3[nH]2)c1,-212.5*
Cc1ccc(C)c(OCc2nc3ccccc3[nH]2)c1,-112.6*
Cc1ccccc1C(=O)O/N=C(\N)Cc1cccs1,-131.3*
COc1ccc2nc(Nc3nc(C)c(C(C)=O)s3)sc2c1,-186.3*
COc1ccc(Cc2[nH]n3c(=O)cc(C(C)C)nc3c2-c2ccccc2)cc1,71.9
O=C(Nc1ccc(-c2nnco2)cc1)c1ccccc1,-78.3*
CCc1ccc2oc(C(=O)Nc3nonc3C)c(C)c2c1,-137.8*
CN(c1ccc(C(=O)Nc2nccs2)cc1)S(=O)(=O)c1ccccc1,-103.8*
O=C(/C=C/c1c(F)cccc1Cl)Nc1cccnc1,-111.3*
COc1ccccc1/C=C1\SC(N2CCC(C)CC2)=NC1=O,-94.1*
COc1ccc(/C=C/C(=O)Oc2cccc(/C=N/NC(=O)Cc3ccc(Br)cc3)c2)cc1,-80.3*
O=C(c1ccc2c(c1)OCO2)N1CCc2ccccc2C1,-112.9*
O=C(c1ccc(OC(F)(F)F)cc1)c1ncc[nH]1,-83.3*
Cc1ccc(NC(=O)CSc2ncc3ccccn23)cc1,-67.4*
CCc1nc2ccc(C(=O)NC3CCC(C)CC3)cc2nc1CC (stereo unspecified),-85.8*
O=C(NCc1cccnc1)Nc1ccc2c(c1)OCO2,-63.2*
COc1cc(NC(=O)C/C(C)=N/NC(=O)Cc2ccccc2)c(OC)cc1Cl,-68.8*
Cc1ccc(NC(=S)C2=C(O)c3ccccc3N(C)S2(=O)=O)cc1,-100.4*
Nc1nc(SCC(=O)Nc2ccc(OCc3ccccc3)cc2)n[nH]1,-84.5*
CCOC(=O)C1(Cc2cccc(Cl)c2)CCCN(C(=O)c2cc(C)on2)C1 (stereo unspecified),-72.1*
Cc1ccc(NC(=O)c2ccc3nccnc3c2)c(C)c1,-101.6*
Cc1cc(=O)oc2cc(NC(=O)c3ccnn3C)ccc12,-135.3*
SMILES,aSyn 5UTR act
CCc1ccc(NC(=O)Nc2cccs2)cc1,-169.4*
COc1ccc(C(=O)NCCSC2CCCCC2)cc1,-159.4*
CCN1CCN(c2cc(C)c3cc(NC(=O)c4ccc(C)c(C)c4)ccc3n2)CC1,16.8
COC(=O)c1ccc(COC(=O)c2cccnc2Cl)cc1,-68.3*
CCC(=O)Nc1nonc1-c1nc2ccccc2n1Cc1cccc2ccccc12,67.3
Cc1sc2nc3ccc(N4CCCC4)nn3c(=O)c2c1C,-170.8*
Cc1cccc(OCCn2c(=O)n(C)c3ccccc32)c1,-161.5*
N#C/C(=C\c1cn(Cc2cccc(F)c2)c2ccccc12)C(=O)NCc1ccco1,64.5
CCc1ccc(OCC(=O)O/N=C(\N)c2cccnc2)cc1,-82.7*
Cc1cc(NC(=O)c2ccc(NC(=O)C(C)C)cc2)no1,-61.6*
COc1ccccc1/C=C/C(=O)Nc1ccc2c(c1)CCC2,-151.0*
CCCC(=O)Nc1ccc2oc(-c3cncc(Br)c3)nc2c1,-94.1*
CNC(=O)c1csc(-c2ccc(C)cc2)n1,-80.8*
COc1ccc(C(=O)Nc2ccc3[nH]ccc3c2)cc1OC,-134.2*
CC(C)COc1ccc(-c2nnc(-c3ccco3)o2)cc1,86.1
